# SMN2 splice enh = enhancers of SMN2 splice variant expression. HEK293 SMN2-luciferase splicing reporter, luminescence, 30-36 h. Potency, µM (series often up to 46.1 µM), for inactives: top-dose activity change, positive = activation, most hits filed as activators. 2.8% of 210,000 active. AID 1458; further: % of control where 0% means no effect; nearly all actives have a fitted effect of over 55% in size
#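 HEK293 cells carry an SMN2 minigene-luciferase reporter in which exon 7 inclusion puts luciferase in frame. Cells were seeded at 2000 cells/well, attached for 10-12 hours, then exposed to compounds for 30-36 hours at 37C before ONE-Glo luminescence.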
# ELG1 genotox = induces genotoxicity in HEK293T cells with luciferase-tagged ELG1; Potency, µM (highest dose often 46 µM), for inactives: at the highest dose activity change, positive = activation, most hits filed as activators; HEK293T ELG1-luciferase reporter, luminescence, 16 h; AID 504466; 1.3% of 330,000 active; further: % of control where 0% means no effect; nearly all actives have a fitted effect of over 60% in size
#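 DMSO vehicle served as control against compound-treated ELG1-luciferase HEK293T cells; exposure lasted 16 hr at 37 °C and 5% CO2, followed by ONE-Glo luminescence detection after 30 min.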
# FLuc modulator = counter-screen for miR-21 project: firefly luciferase inhibitors or activators. P08659. purified FLuc, Km substrates, luminescence inhibition. Potency, µM (highest dose often 57.5 µM), for inactives: at the highest dose activity change, negative = inhibition, usual class: inhibitors. 6.9% of 360,000 active. AID 588342;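 further: plate controls were vehicle for no effect and reference inhibitor for full effect; nearly all actives have a fitted effect of over 55% in size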
# Target sequence (P08659 whole entry, looked up): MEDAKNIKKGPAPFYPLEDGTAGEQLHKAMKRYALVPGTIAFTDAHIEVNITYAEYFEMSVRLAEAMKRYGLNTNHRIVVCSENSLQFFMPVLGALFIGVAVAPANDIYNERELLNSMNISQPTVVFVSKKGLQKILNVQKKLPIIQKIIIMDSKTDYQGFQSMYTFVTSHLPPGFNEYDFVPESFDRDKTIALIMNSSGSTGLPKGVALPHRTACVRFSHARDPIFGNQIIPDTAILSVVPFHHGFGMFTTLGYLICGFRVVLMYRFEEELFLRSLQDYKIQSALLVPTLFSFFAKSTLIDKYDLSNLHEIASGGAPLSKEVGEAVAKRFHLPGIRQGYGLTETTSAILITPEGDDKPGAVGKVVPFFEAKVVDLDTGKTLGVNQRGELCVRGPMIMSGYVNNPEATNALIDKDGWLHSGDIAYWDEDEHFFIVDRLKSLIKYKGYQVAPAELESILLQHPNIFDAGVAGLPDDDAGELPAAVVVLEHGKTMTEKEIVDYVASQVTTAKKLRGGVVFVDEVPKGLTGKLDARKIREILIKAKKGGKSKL
#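 Purified P. pyralis luciferase, 10 nM final, with Km-level 10 uM D-luciferin and 10 uM ATP in 50 mM Tris acetate pH 7.5, 10 mM Mg acetate, 0.01% Tween-20, 0.05% BSA; 6-point qHTS titration about 60 µM downward; luminescence read.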
# Luc counter = blocks Kinase-Glo luciferase, a counter-screen artifact; AID 1379; Potency, µM (doses to about 38.3 µM), inactives show top-dose activity change, negative = inhibition, hits mostly inhibitors; 0.28% of 200,000 active; Kinase-Glo luciferase, ATP luminescence, 8 min; further: on the % scale 0 is the no-effect control and ±100 the full control effect; nearly all actives have a fitted effect of over 60% in size
#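 Luminescence was the read-out, taken after 8-minute incubation at ambient temperature. Luciferase turned over luciferin with 10 uM ATP in imidazole pH 7.2 buffer containing KCl, MgCl2, Tween 20 and BSA.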
# NPC1 prom act = activators of NPC1 promoter; Huh7 NPC1 promoter luciferase reporter, 24 h; Potency, µM (highest dose often 9.22 µM), inactives show top-dose activation, actives largely listed as activators; 2.4% of 320,000 active; AID 485313; further: % of control where 0% means no effect; nearly all actives have a fitted effect of over 60% in size
#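 Cells: Huh7 expressing luciferase under the NPC1 promoter, 1500/well. Seeded 2 h, compound added, incubated 24 h at 37 °C. Luciferase reagent, 10 min ambient, then luminescence.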
# Rab9 promoter act = activators of Rab9 promoter. Huh7 Rab9 promoter-luciferase reporter, luminescence, 24 h. Potency, µM (titrated, usually from 9.22 µM), inactives show at the highest dose activation, negative = inhibition, actives largely listed as activators. 2.8% of 320,000 active; further: % of control where 0% means no effect; nearly all actives have a fitted effect of over 60% in size
#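 Huh7 cells stably carrying a Rab9 promoter-luciferase reporter, 1500 cells per well in OP-MEM I with 10% FBS, treated with compound 24 hours at 37C. Luciferase activity read by luminescence after 10 minutes with Amplite reagent.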
# * hit, by the source's call; ? = inconclusive; · = no result shown; ! = a repeat was not active; [ ] = dose if it differs, or a comment. Shown are actives, neighbours in structure and some others; about 7.3% of the full set was active somewhere. The call rests on the fitted dose curve; in most records, active means well fitted curve in the direction sought with a large enough effect; inconclusive means small, poorly fitted or top-dose-only effect, or another doubt; inactive means no such curve, though single readings can be large; an effect the other way counts as inactive or inconclusive. Potency means the concentration at half of the fitted maximal effect.
SMILES,SMN2 splice enh,ELG1 genotox,FLuc modulator,Luc counter,NPC1 prom act,Rab9 promoter act
O=C(c1cn(-c2ccccc2)nc1-c1cccs1)N1CCN(c2ccccn2)CC1,-36%,-18%,3.8µM*,1%,-4%,3%
CC(C)(C)OC(=O)N/N=C\c1ccc([N+](=O)[O-])s1,-55%,5%,27µM*,3%,23%,17%
COc1ncc2nc(-c3cccs3)c(=O)n(-c3ccccc3)c2n1,2%,·,·,-4%,·,·
C=CC1=C2C=C(C3CC3)N(CCOC)C=C2C(=O)C(C)(OC(=O)c2ccco2)C1=O (stereo not drawn),11%[9.22 µM],·,·,-1%[7.66 µM],·,·
CCNS(=O)(=O)c1ccc(C)cc1,0%,·,·,·,·,·
O=C(NC(=S)NC1CCCCC1)c1ccc(F)cc1,·,?,?,·,?,4µM*
CC(C)c1ccc(NC(=O)CSc2nc3ccccc3nc2Cc2ccccc2)cc1,·,·,0%,·,·,·
O=C(CSc1ncc(-c2ccccc2)n1-c1ccccc1)NCc1ccco1,2%,-20%,-1%,0%,0%,-9%
Cc1ccc(C(=O)c2sc3nsc(C)c3c2N)cc1,10µM*,0.58µM*,1.7µM*,-4%,1.1µM*,2.8µM*
O=c1[nH]c2ccccc2nc1CCc1ccccc1,?,?,-9%,-2%,?,3.2µM*
CCC(C)NC(=O)CCC(=O)N1Cc2ccccc2Oc2ncccc21 (stereo not drawn),·,·,-2%,·,·,·
O=C(Cn1ncn2nc(-c3ccccc3)cc2c1=O)NCc1ccccn1,·,2%,11µM*,·,1%,11%
O=C(COC(=O)C12CC3CC(CC(C3)C1)C2)Nc1ccccc1F,-6%,5%,11µM*,2%,0%,2%
CC(=O)NC(=S)Nc1ccc(NC(=O)COc2ccc(Cl)cc2Cl)cc1,-13%,-1%,-6%,-3%,8%,-7%
COc1c(-c2ccc(O)cc2)oc2cc(O)cc(O)c2c1=O,·,16%,-11%,·,-7%,0%
CCc1nc2sc3c(O)cc(=O)[nH]c3c2cc1C,·,-1%,15µM*,·,0%,-1%
Cc1ccc(Cc2nc3ccccc3nc2SCC(=O)Nc2ccc3c(c2)OCO3)cc1,·,·,4%,·,·,·
CC(=O)NCCOc1cccc(OCCNC(C)=O)c1,-14%,0%,2%,-2%,-1%,2%
c1ccc(-c2noc(C3CCCCC3)n2)nc1,11µM*,6.5µM*,11µM*,?,?,2.8µM*
O=C(Nc1cccc(O)c1)c1ccc(Br)cc1,4%,5.8µM*,12µM*,-7%,?,?
CCc1ccc(NC(=O)c2n[nH]c(=O)c3ccccc23)cc1,·,?,?,·,3.2µM*,2.5µM*
O=C(OCC(=O)N1CCCCCC1)c1cccs1,?,?,13µM*,-9%,?,?
Cc1ccccc1-c1cc(C(=O)N2CCCC2)c2ccccc2n1,·,-2%,6%,·,1%,1%
COc1ccccc1NC(=O)c1ccc2c(Cl)c3c(nc2c1)CCCC3,1%,·,7.6µM*,·,·,·
CC(C)CCNC(=O)c1cc(Sc2ccc(F)cc2F)nc2ccccc12,·,·,1%,·,·,·
SMILES,SMN2 splice enh,ELG1 genotox,FLuc modulator,Luc counter,NPC1 prom act,Rab9 promoter act
CCN1CCN(C(c2ccc(SC)cc2)c2c(O)cc(C)n(CCOC)c2=O)CC1 (stereo not drawn),·,·,-17%,·,·,·
O=C(COC(=O)c1cc(=O)[nH]c2ccccc12)c1ccc(Br)cc1,·,11%,?,·,14%,-6%
O=C(CN1C(=O)/C(=C/c2cccc(Cl)c2)SC1=S)NC1C=CS(=O)(=O)C1 (stereo not drawn),·,9%,2.7µM*,·,-1%,-1%
CC(C)(C)c1ccc(C2=NC(C)(C)N(CC(=O)Nc3ccc(F)c(F)c3)C2=O)cc1,15%,·,-13%,·,·,·
O=C(Nc1nc2ccccc2s1)NC1CCCCC1,·,?,1.9µM*,-2%,1.4µM*,0.63µM*
O=C(COc1ccc(Cl)cc1Cl)Nc1ccccn1,-13%,-11%,0.076µM*,1.6µM*,?,0.1µM*
Cc1ccc(NC(=O)c2c(C)cc(C)nc2SCC(=O)Nc2ccc(Br)cc2)cc1,·,·,-10%,·,·,·
Cc1ccc(Cl)cc1NC(=O)C(=O)NCCc1sc(-c2ccc(F)cc2)nc1C,·,·,6%,·,·,·
COc1ccc(CNC(=O)COC(=O)c2ccc3c(c2)OCCO3)cc1,7%,3%,-1%,-3%,6%,-10%
CCC(C(=O)Nc1cccc(C#N)c1)n1nc(-c2ccccc2)ccc1=O (stereo not drawn),-1%,·,-10%,·,·,·
O=C(c1cc2c(ccc3ccccc32)o1)N1CCCCC1,·,?,2.1µM*,·,1.3µM*,0.89µM*
Cc1ccccc1NS(=O)(=O)c1nnc(NC(=O)c2ccc(Cl)cc2)s1,·,0%,2.4µM*!,·,-9%,-8%
Cc1ccc(S(=O)(=O)N2CCCN(C(=O)c3cc4ccccc4[nH]3)CC2)cc1,·,5%,19µM*,·,6%,9%
O=C(N/N=C/c1ccc(-c2ccc(S(=O)(=O)Nc3ncccn3)cc2)o1)c1cc2ccccc2cc1O,?,-11%,21µM*,-5%,0%,1%
CCCCc1c(O)n2c(nc3ccccc32)[nH]c1=O,?,2%,?,-1%,0%,-3%
NC(=O)c1sc2nc(-c3ccco3)ccc2c1N,?,?,11µM*,-4%,?,?
CNCc1ccccc1Sc1cc(O)ccc1O,-14%,7%,9.5µM*,-1%,7%,-1%
Cc1cccc(-n2c3nc(=O)n(C)c(=O)c-3cc3c(C)nn(-c4ccccc4)c32)c1C,-8%,·,3%,·,·,·
Nc1c(C(=O)c2ccccc2)sc2nsc(SCCN3CCOCC3)c12,·,9%,21µM*,·,?,?
Cc1cc2ncc(-c3ccc(Cl)cc3)cn2n1,11µM*,?,2.7µM*,-13%,3.5µM*,1.4µM*
CCCCOc1ccc(C2c3c(oc4ccccc4c3=O)C(=O)N2c2nc(C)c(C(=O)OCC)s2)cc1OC (stereo not drawn),-7%,·,-1%,·,·,·
O=C1CS(=O)(=O)C2(C(=O)N(Cc3ccccc3)c3ccccc32)N1c1ccccc1 (stereo not drawn),·,·,6%,·,·,·
CCc1ccccc1Nc1cc(C(=O)NCCCN(C)C2CCCCC2)c2ccccc2n1,-48%,·,-8%,·,·,·
Cc1c(CC(=O)NCCC(=O)O)c(=O)oc2cc3occ(-c4ccccc4)c3cc12,·,1%,15µM*,·,-2%,7%
Cc1ccccc1C(=O)OCCN1CCOCC1,-4%,9%,0%,-3%,-3%,1%
O=C(CSc1nccn1Cc1ccco1)Nc1ccccc1F,·,?,?,·,?,17%
CC(C)(C)c1cc(NCCCn2ccnc2)n2ncc(-c3ccc(Cl)cc3)c2n1,6%,-4%,27µM*,-1%,22%,29%

# Assay outcomes deposited in PubChem BioAssay by National Center for Advancing Translational Sciences (NCATS).
